Rows were chosen to be rich in hits. Some 0.97% of all compounds tested hit in one or more screens of this group.
S1P3 antagonist = S1P3 receptor antagonists, primary screen, cell-based | Sphingosine 1-phosphate receptor 3 (Homo sapiens), Q99500 | CHO S1P3 NFAT-BLA reporter, FRET fluorescence, antagonist mode | inhibition, % at 4.98 µM | hit rate 0.27% among 170,000;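 active = inhibition above the plate cutoff, the mean inhibition of test wells on that plate plus 3 SD, cut at about 28% in these data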;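 also: cells challenged with S1P at its EC80 of 0.8 µM; blue over green emission ratio from cleaved BLA substrate after 4 h stimulation; 0% = S1P-stimulated wells and 100% = unstimulated DMSO-only wells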
Target sequence (Q99500 whole entry, looked up): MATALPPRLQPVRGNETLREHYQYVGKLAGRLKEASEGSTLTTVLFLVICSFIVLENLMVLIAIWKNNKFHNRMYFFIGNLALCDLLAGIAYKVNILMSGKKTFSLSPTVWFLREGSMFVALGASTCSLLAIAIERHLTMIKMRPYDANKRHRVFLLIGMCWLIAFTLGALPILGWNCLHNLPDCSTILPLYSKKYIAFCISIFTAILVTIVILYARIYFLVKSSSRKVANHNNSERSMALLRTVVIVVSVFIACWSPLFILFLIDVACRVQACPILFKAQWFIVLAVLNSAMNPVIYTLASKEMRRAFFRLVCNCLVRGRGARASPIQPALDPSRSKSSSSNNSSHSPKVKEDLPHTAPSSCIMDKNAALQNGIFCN
Hsp70 activator = Hsp70 transcriptional activators, primary screen, cell-based, HeLa, Hsp70 promoter luciferase, luminescence, 10 µM; activation, % at 10 µM; hit rate 0.04% among 200,000; HeLa Hsp70 promoter luciferase reporter; scaled: vehicle 0, proteasome-inhibitor control 100%; AID 1203, 2008;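 active = activation above the mean across all tested compounds plus 3 SD, cutoff set per campaign, cut at about 5.5% in these data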;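 also: 100% = MG132 at 30 µM as the positive control and 0% = DMSO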
AI-2 QS mod = Vibrio harveyi AI-2 quorum sensing modulators, primary screen, JMH597 strain, luminescence/OD600 ratio; hit rate 0.4% among 300,000; activity change, % at 7.5 µM; Vibrio harveyi JMH597 AI-2 luminescence/OD600 ratio, 9 h; hits give low values; strain lacks LuxN and CqsS sensors; 0 = neutral-control median; in the data active = activity change below about -75%, passing the limit was not always enough; inconclusive = no clear call, values can overlap the other calls;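 also: luminescence divided by OD600 gain over 9 h not by final OD600 alone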
S1P4 antag = S1P4 receptor antagonists, primary screen, cell-based. Sphingosine 1-phosphate receptor 4 (Homo sapiens), O95977. S1P4-expressing cells, antagonist mode, reporter read-out. inhibition, % at 4.98 µM. hit rate 0.26% among 220,000; in the data active = inhibition above about 29%;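 also: 0% = wells stimulated with agonist and 100% = vehicle wells without agonist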
S1P4 ag = S1P4 receptor agonists, primary screen, cell-based. Sphingosine 1-phosphate receptor 4 (Homo sapiens), O95977. S1P4-expressing cell line, agonist reporter assay. activation, % at 4.98 µM. hit rate 0.35% among 220,000; in the data active = activation above about 11%;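 also: 0% = DMSO vehicle and 100% = reference agonist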
JMH597 growth = Vibrio harveyi growth inhibition, confirmation, counter-screen for AI-2 quorum sensing project, JMH597 strain, OD600 absorbance; AID 2726, 2010; hit rate 1% among 750; shares compounds with AI-2 QS mod; 9 h; lacks LuxN and CqsS sensors; growth inhibition, % at 7.5 µM;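 active = every replicate shows growth inhibition above 50%; inconclusive = at least half, but not all, replicates pass that cutoff; inactive = fewer than half of replicates pass it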
BB721 const-QS lum = luminescence inhibition in constitutive-on V. harveyi, confirmation, counter-screen for LuxS inhibitor project, strain BB721, luminescence readout | shares compounds with AI-2 QS mod | Vibrio harveyi BB721 luminescence, 9 h | inhibition, % at 7.5 µM | hit rate 95% among 750 | AID 2727, 2010;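 active = inhibition above about 80% in every replicate, not just on average, limit read from the data; inconclusive = at least half of replicates past the limit, but not all; inactive = fewer than half of replicates past the limit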
BB721 growth = growth inhibition of V. harveyi BB721, confirmation, cytotoxicity control for AI-2 quorum sensing inhibitors, strain BB721, absorbance OD600. shares compounds with AI-2 QS mod. Vibrio harveyi BB721 growth, 9 h. growth inhibition, % at 7.5 µM. hit rate 3% among 750. AID 2728, 2010;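 active = every replicate shows growth inhibition above 50%; inconclusive = at least half but not all replicates above 50% inhibition; inactive = under half of replicates above 50% inhibition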
AI-2 QS JMH597 = Vibrio harveyi AI-2 signaling luminescence modulation – JMH597 strain, confirmation; shares compounds with AI-2 QS mod; Vibrio harveyi JMH597 AI-2 quorum sensing luminescence, 9 h; luxN and CqsS knockout, AI-2 only; inhibition, % at 7.5 µM; hit rate 97% among 750; AID 2736, 2010;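 active = every replicate shows more than 75% inhibition of signal versus neutral control wells; inconclusive = half to three quarters of replicates exceed 75% inhibition; inactive = fewer than half of replicates exceed 75% inhibition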
The depositor's hits bear a star; ? = inconclusive; . = no result given.

SMILES	S1P3 antagonist	Hsp70 activator	AI-2 QS mod	S1P4 antag	S1P4 ag	JMH597 growth	BB721 const-QS lum	BB721 growth	AI-2 QS JMH597
O=C(NCC(O)c1ccccc1)c1cccs1 (stereo not drawn)	.	.	-4	.	.	.	.	.	.
COc1ccc2nc3sc(C(=O)NCCCN4CCc5ccccc5C4)cc3cc2c1	-5	0	-2	-17	0	.	.	.	.
CCc1ccc(O)c(-c2cc(C(=O)Nc3cccnc3)[nH]n2)c1	5	.	-94*	-10	1	-13	97*	3	97*
COc1ccc(Br)cc1-c1nc(CCl)cs1	-8	0	9	4	-1	.	.	.	.
CC1(C)OC(=O)C(=CNCC(O)c2ccccc2)C(=O)O1 (stereo not drawn)	-4	0	10	0	0	.	.	.	.
Cc1ccc(C(=O)CCC(=O)Nc2cccc(C)c2)cc1	.	.	-89*	.	.	39	96*	27	97*
CC1=CC(C)(C)Nc2ccc(OC(=O)c3cccnc3)cc21	2	0	39	26	0	.	.	.	.
CCc1ccc(C(=O)NNC(=O)CN2C(=O)NC(CC)(c3ccccc3)C2=O)cc1 (stereo not drawn)	.	.	-83*	.	.	5	88*	8	94*
c1ccc(COc2ccc(OCCCn3cncn3)cc2)cc1	-6	0	-3	-4	2	.	.	.	.
Cc1ccccc1C(=O)Nc1cccc(-c2ccc(N3CCOCC3)nn2)c1	.	.	12	.	.	.	.	.	.
O=C(Nc1cccc(Cl)c1)OCCOc1ccccc1	.	.	-87*	.	.	8	92*	-6	92*
Cc1cc(C)cc(NC(=O)Cn2nnc3ccccc3c2=O)c1	4	0	-83*	4	-1	-23	96*	-11	97*
Cc1ccsc1C(=O)NCCc1c[nH]c2ccccc12	.	.	-82*	.	.	5	92*	-6	94*
CCN(CC)S(=O)(=O)c1ccc(NC(=O)Cn2c(=O)sc3ccccc32)cc1	11	0	-82*	-16	2	17	91*	18	94*
Cc1ccc(S(=O)(=O)N2CC(=O)Nc3ccccc32)cc1	.	0	15	0	-2	.	.	.	.
Cc1ccccc1OCc1nc(-c2cccnc2)no1	7	0	-48	-18	1	.	.	.	.
O=c1[nH]c2ccccc2c(O)c1-c1ccccc1[N+](=O)[O-]	5	0	13	7	1	.	.	.	.
COC(=O)c1ccc(Oc2ccc(C(C)(C)C)cc2)c([N+](=O)[O-])c1	.	0	?	-12	0	32	84*	?	91*
CN(C)S(=O)(=O)c1ccc(C(=O)OCn2nnc3ccccc3c2=O)cc1	.	0	-89*	-18	-5	28	96*	37	97*
Cc1cc(NC(=O)Cn2c(C)nc3ccccc3c2=O)ccc1Br	.	0	-87*	0	0	5	99*	-18	99*
C/C(=C\C=C(C#N)C#N)c1cc(C#N)c(N)o1	-9	0	2	-16	1	.	.	.	.
O=C(/C=C/c1cccs1)NCc1cccs1	.	.	-83*	.	.	9	92*	6	92*
Cc1ccccc1SCC(=O)Nc1cc(C(F)(F)F)ccc1N1CCOCC1	.	.	39	.	.	.	.	.	.
O=C(/C=C/c1ccccc1)Nn1cnc2ccccc2c1=O	10	0	-88*	-12	10	19	98*	-1	99*
CCCC1(c2ccccc2)NC(=O)N(CC(=O)NCc2ccc(C)cc2)C1=O (stereo not drawn)	.	.	-91*	.	.	-6	89*	-13	94*

Assay outcomes from PubChem.
